Data taken from PubChem BioAssay AID504580 (NMMLSC, 2011).
Out of some 2,000 compounds screened, fewer than 10 were called active.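 How the source made its calls: active means compounds that quench the bead-bound fluorescent RNA probe, cutting fluorescence to under half of the solvent control; inactive means the rest.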 A selection follows.

Experiment: bead-bound FAM aptamer signal quenchers – biochemical, single point, cherry pick 1, flow cytometry, artefact control for GRK2 RNA aptamer inhibitor project, confirmation (AID 504580);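 further: counterscreen run without GRK2 so only probe quenching by compound is measured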
Conditions: Carboxyfluorescein RNA aptamer on beads, flow cytometry quenching; at 10 µM; active compounds read low

Fluorescence response (% of DMSO), inactive:
CC(=O)c1ccc(OCC(O)CN2CCN(S(=O)(=O)c3cccc(Br)c3)CC2)cc1 (stereo not given) 142%, O=C(NCc1ccccc1Cl)c1ccc2c(=O)n(CC3CCCO3)c(=S)[nH]c2c1 (stereo not given) 95.6%, Nc1ccc2nc3c(=O)[nH]c(=S)[nH]c3nc2c1 83.9%, O=C(c1cnn(-c2ccc(Cl)cc2)c1)c1ccccc1O 101%, O=C(Oc1ccc(Br)cc1)c1cccnc1 96.7%, O=C(Nc1nnc(-c2ccccc2)o1)c1cccc(S(=O)(=O)N2CCOCC2)c1 101%, O=S(=O)(Nc1ccc(-c2ccc(N3CCOCC3)nn2)cc1)c1cc(Cl)ccc1Cl 108%, COCCn1c(C)cc(C(=O)CN2c3cccc4cccc(c34)S2(=O)=O)c1C 98%, COc1ccccc1NC(=O)CSc1nc2sc3c(c2c(=O)n1-c1ccccc1)CCN(C)C3 94.8%, Cc1ccc(C(CNC(=O)Nc2cccc(C)c2)N2CCN(C)CC2)cc1 (stereo not given) 98%, CCN1C(=O)[C@H]2[C@@H](c3ccc(-c4ccc(OC)cc4)cc3)N[C@@](Cc3ccccc3)(C(=O)OC)[C@H]2C1=O 96.4%, COc1ccc(Nc2nc(-c3cccnc3)nc3ccccc23)cn1 101%, O=C(O)c1ccc2c(c1)C(=O)N(c1ccc(/C=C/C(=O)c3ccccc3)cc1)C2=O 99.8%, O=C(CCNC(=O)c1ccccc1)NN=Cc1ccc(Br)o1 96.6%, C/C(=N\OCC(=O)O)c1ccc(Cl)cc1 101%, Cc1ccc(N2C(=O)C3N=NN(CC(=O)N4N=C(c5cccc6ccccc56)CC4c4ccccc4)C3C2=O)cc1 (stereo not given) 101%, COCCCNC(=O)CNC(=O)c1nn(-c2ccc(OC)cc2)c(=O)c2ccccc12 96.3%, COc1cc(C(=O)NCc2ccc3c(c2)cc(C)n3C)cc(OC)c1OC 96.5%, CC(C)Cn1c(CN(Cc2ccccc2)Cc2ccccc2)nc2c1c(=O)n(C)c(=O)n2C 98%, CCOC(=O)C1CCCN(Cc2nc(N)nc(Nc3ccc(C)cc3)n2)C1 (stereo not given) 80%, O=C(NCc1ccccc1)c1cccc(NC(=O)C2CCCCC2)c1 98%, CCCCn1nc(C(=O)OCC(=O)Nc2sccc2C(N)=O)c2ccccc2c1=O 99.8%, Cc1nc(C(=O)NCc2ccccc2)sc1C1(C)CC(c2cccnc2)=NO1 (stereo not given) 97.1%, COc1cccc(CN(C)CC(=O)Nc2sc3c(c2C#N)CCC3)c1 99.9%, O=C(COc1ccccc1)NCCc1nc2ccccc2[nH]1 99.7%
